The full ranking holds about 33,000 sequences; the median of “E-score (-0.5 to 0.5)” is about -0.056, and the highest 2% start at about 0.38. The full list was thinned out, with the highest values kept by preference.
Biological target: Stb4 (UniProt P50104)
Assay: PBM E-score (8-mer binding enrichment) (E-score (-0.5 to 0.5)); higher = stronger / more preferred TF binding
Settings: protein concentration: 200 nM; construct: GST-DNA-binding domain
Description: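 Universal 'all 10-mer' protein binding microarrays (Agilent AMADID 015681) probed with GST-tagged S. cerevisiae TFs (full-length or DBD) made by in vitro transcription/translation (PURExpress), about 100-200 nM. Bound TF was detected with fluorescent anti-GST. Each ungapped 8-mer (which stands for itself and its reverse complement) is scored by the PBM enrichment score (E-score), a modified Wilcoxon-Mann-Whitney statistic from -0.5 to +0.5, computed with the Universal PBM Analysis Suite. Scale: above 0.35 generally sequence-specific binding.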

Chain of UniProt P50104 (P50104 whole entry): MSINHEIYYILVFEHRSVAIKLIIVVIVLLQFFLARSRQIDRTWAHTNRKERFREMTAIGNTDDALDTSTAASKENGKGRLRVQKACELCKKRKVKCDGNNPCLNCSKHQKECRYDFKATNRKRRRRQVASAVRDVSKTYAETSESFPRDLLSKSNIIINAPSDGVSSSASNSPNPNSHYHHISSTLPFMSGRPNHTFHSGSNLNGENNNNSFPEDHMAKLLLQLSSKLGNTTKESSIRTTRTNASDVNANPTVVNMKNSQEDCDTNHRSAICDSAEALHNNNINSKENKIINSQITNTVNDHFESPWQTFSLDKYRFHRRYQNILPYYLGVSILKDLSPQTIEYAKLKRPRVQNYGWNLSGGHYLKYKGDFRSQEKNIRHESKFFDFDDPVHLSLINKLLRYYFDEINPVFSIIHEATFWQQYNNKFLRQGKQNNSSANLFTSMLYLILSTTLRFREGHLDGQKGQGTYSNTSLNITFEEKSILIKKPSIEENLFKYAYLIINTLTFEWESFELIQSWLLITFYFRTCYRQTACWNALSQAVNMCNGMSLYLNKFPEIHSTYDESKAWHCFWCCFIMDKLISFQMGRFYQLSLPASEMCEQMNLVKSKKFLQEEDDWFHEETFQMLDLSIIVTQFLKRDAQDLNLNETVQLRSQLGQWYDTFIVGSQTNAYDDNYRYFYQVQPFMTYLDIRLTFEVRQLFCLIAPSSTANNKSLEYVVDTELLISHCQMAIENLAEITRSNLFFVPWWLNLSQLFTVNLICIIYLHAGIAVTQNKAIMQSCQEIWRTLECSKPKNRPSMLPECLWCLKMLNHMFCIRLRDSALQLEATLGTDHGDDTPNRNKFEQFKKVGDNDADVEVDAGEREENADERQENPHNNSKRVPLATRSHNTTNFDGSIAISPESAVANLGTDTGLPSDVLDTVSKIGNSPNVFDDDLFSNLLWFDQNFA

| Sequence | PBM E-score |
| --- | --- |
| ATCGGCTA | 0.403 |
| GTGTGCAA | -0.127 |
| AAATTCGG | 0.389 |
| AGTCGGAC | 0.176 |
| CCTCTGGC | 0.0427 |
| ATCACGAC | -0.123 |
| CCGAGTAA | 0.345 |
| CGGAAGAA | 0.406 |
| AACTGGAA | -0.0984 |
| GCGAAAAC | -0.154 |
| TCCGCAGA | 0.0922 |
| ACCCGACG | 0.425 |
| CAATAGGC | -0.0832 |
| ATTACGCA | 0.00056 |
| GCCGGAGA | 0.192 |
| CTCCCGAA | 0.43 |
| CCTCGGCA | 0.461 |
| CCCTTGAG | -0.134 |
| TCTCGGAA | 0.479 |
| CATTCTTC | -0.0802 |
| AAGCCGAA | 0.407 |
| GAGAAATA | 0.0451 |
| GATTCGAC | -0.233 |
| TGCCGACA | 0.359 |
| ACCGAGCA | 0.374 |

| Sequence | PBM E-score |
| --- | --- |
| CTTCCGTC | 0.341 |
| GCGATCTA | -0.0238 |
| GTCGGAAC | 0.454 |
| CCGAACGA | 0.379 |
| GGAGGTAC | 0.112 |
| CCGAGAAA | 0.451 |
| GAATCCTA | 0.00817 |
| TAGAGATA | -0.0379 |
| GCTCATCC | 0.127 |
| AGAAGTGC | -0.122 |
| CGGGTAAG | 0.336 |
| CGCACCGC | -0.00306 |
| AAAGTCGC | 0.0621 |
| ATCTGACC | 0.104 |
| CACGGAAG | 0.36 |
| ATTATGGA | -0.154 |
| CCGGGAAA | 0.33 |
| GTCACCAC | -0.103 |
| TATCCTGA | -0.0875 |
| ATACCGAC | 0.167 |
| CATTCGTA | -0.194 |
| ACCCAGCG | -0.0996 |
| ACGATCCA | -0.0732 |
| AACCGAGT | 0.305 |
| ATCCGAAG | 0.48 |

| Sequence | PBM E-score |
| --- | --- |
| GATTGCTA | -0.122 |
| ACAGGTGG | -0.226 |
| GCCTCGTA | -0.0917 |
| ACCGGAAT | 0.294 |
| GTGCCAAA | -0.0603 |
| CTTCTTTA | -0.0675 |
| ACAATCTG | -0.064 |
| CGACCAAG | -0.184 |
| ATGATCCA | -0.032 |
| GATCCGCA | 0.316 |
| CCGAGGCA | 0.396 |
| AACCTCGA | -0.0623 |
| CAGGCTCG | 0.08 |
| GATTTTAC | 0.0329 |
| AGTTCGGC | 0.357 |
| AGGAACAG | -0.243 |
| AAAGCCCT | -0.106 |
| AGATCCCG | 0.407 |
| TCCCGGAA | 0.407 |
| TCCCGAGA | 0.453 |
| GAGAGACC | -0.122 |
| ACGAGTAC | -0.106 |
| ACCCTCGG | 0.426 |
| AAGCTCGA | 0.0225 |
| GATCCTTA | -0.0996 |

| Sequence | PBM E-score |
| --- | --- |
| ATGCGAAT | 0.0493 |
| GGTCCCTA | -0.115 |
| TACGAGAA | -0.113 |
| GTCCCCGA | 0.288 |
| ATATAGCC | 0.183 |
| GCAGGCCC | -0.0954 |
| CCTCGCGC | -0.0639 |
| GCCTCGCC | 0.0101 |
| CACCGGAG | 0.125 |
| ACTCCAAC | -0.11 |
| GACAAAAC | -0.0388 |
| TAATCCTA | -0.00858 |
| ATCGGAAT | 0.434 |
| TAGTGAAA | -0.178 |
| CCTTTTCC | 0.0594 |
| AGCTCACA | -0.192 |
| GTGATCTA | -0.0262 |
| ACCGAACC | 0.336 |
| AGGTTCCA | 0.0324 |
| CACGCATG | -0.209 |
| AGCCGACC | 0.293 |
| ATCGGCTG | 0.328 |
| GTCGGGGA | 0.225 |
| AAGGCCTT | -0.207 |
| GGTTGGAA | 0.12 |

| Sequence | PBM E-score |
| --- | --- |
| CCCCGGAA | 0.27 |
| CACGGAAC | 0.352 |
| CCGGAAGG | 0.392 |
| GCGTCCGA | 0.282 |
| CTGGGATC | -0.0424 |
| GCGAGAAC | -0.021 |
| AGATACTG | -0.169 |
| CCCTCGGC | 0.399 |
| CGAGCACC | 0.204 |
| GATACCGA | 0.291 |
| CAGGATAA | -0.12 |
| CCAAACAG | -0.345 |
| AGATTCCC | 0.127 |
| GGGAAGAA | 0.0883 |
| TCGGGTAA | 0.464 |
| CACGGGTA | 0.333 |
| ACGGATCG | 0.315 |
| GTCGGCAA | 0.368 |
| ACTCCGAA | 0.385 |
| GCAAAAAA | 0.137 |
| GTTCGGGA | 0.453 |
| TCCAAAAA | 0.0234 |
| CTCGGGAA | 0.462 |
| CGATTAAG | -0.128 |
| CCCGAGCA | 0.405 |

| Sequence | PBM E-score |
| --- | --- |
| CTCCGGGC | 0.131 |
| CCTCGGTA | 0.38 |
| ACCTTCGT | -0.0808 |
| TTCCAGAA | -0.0529 |
| CCCTCGCA | -0.0413 |
| GATCACCA | -0.056 |
| ATGTTCCC | 0.153 |
| ACGAGGAG | -0.349 |
| AACTTGGG | 0.0814 |
| AGTCTCGG | 0.39 |
| GACGTTGC | -0.00479 |
| ACTTCGGA | 0.458 |
| GCGAGCAC | -0.135 |
| ATCGGATG | 0.451 |
| GAGCACTC | 0.09 |
| GATCGGTA | 0.407 |
| ACCGGGAA | 0.335 |
| CATCGGCG | 0.165 |
| CCCCCGAC | 0.175 |
| ACAGCTTC | 0.0141 |
| AGGATACG | -0.23 |
| CCGAGATA | 0.405 |
| AGGGCTCA | -0.326 |
| CGCTTCCG | 0.402 |
| CACCATGG | -0.29 |

| Sequence | PBM E-score |
| --- | --- |
| CCAGTGCA | -0.303 |
| GGGCATGA | -0.248 |
| TACATCCA | -0.202 |
| ACCTTCGA | -0.171 |
| CGCGAGCC | 0.143 |
| AGCGTAGG | -0.0217 |
| AGTTCCGG | 0.419 |
| CCGACGGA | 0.404 |
| ATCTTCCG | 0.436 |
| CACTGGCA | -0.23 |
| GCCTTCAA | -0.13 |
| CGCTCGTC | -0.19 |
| GTAGCAAA | -0.0766 |
| GGTCGGCA | 0.353 |
| GATAAGCA | 0.136 |
| AAGCTCGC | -0.0388 |
| ATCCGGAA | 0.436 |
| GATTCGGC | 0.393 |
| ATCGGGTA | 0.419 |
| ATTGGCTG | -0.167 |
| CACCCAGG | -0.115 |
| CCCAGTGC | -0.0453 |

— the supplement of paper PMC3334620
